High-throughput results deposited in PubChem by several laboratories.
NLRP3 yeast inh = NALP3 inflammasome inhibitors in reconstituted yeast, primary screen, luminescence, uHTS | 330,000 tested, 0.39% active | inhibition, % at 10 µM | Yeast reconstituted NLRP3/ASC/caspase-1, beta-gal luminescence, 24 h;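 active = inhibition of 50% or more; inactive = inhibition below 50%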;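 also: plate controls were induced DMSO wells for no effect and uninduced yeast grown without galactose for full effect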
tim10-1 inh = growth inhibitors of tim10-1 mutant yeast, primary screen, luminescence, uHTS | inhibition, % at 20 µM | S. cerevisiae tim10-1 ts strain growth, BacTiter-Glo, 24 h | 330,000 tested, 2.2% active;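 active = inhibition of at least 40%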;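 also: mutant grown at 25 °C; 0% = DMSO wells with yeast and 100% = wells holding no yeast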
TIM10 inh = growth inhibitors of isogenic TIM10 control yeast, primary screen, counter-screen for tim10-1 yeast inhibitor project, luminescence, uHTS; S. cerevisiae TIM10 strain growth, BacTiter-Glo luminescence, 24 h; inhibition, % at 10 µM; 330,000 tested, 1.4% active; AID 463195, 2010;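 active = inhibition of 40% or more at the single tested concentration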;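 also: wild-type TIM10 isogenic control strain grown at permissive 25 °C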
NALP1 yeast inh = NALP1 inflammasome inhibitors in reconstituted yeast, colorimetric, S. cerevisiae, triplicate retest. S. cerevisiae NALP1/ASC/caspase-1 growth, X-gal OD620, 72 h. inhibition, % at 10 µM. 280,000 tested, 0.61% active. AID 2071, 2009; in the data active = inhibition mostly above about 24%, no sharp cut-off; inactive = mostly below about 32%
tim23-1 inh = growth inhibitors of tim23-1 mutant yeast, primary screen, luminescence, uHTS; S. cerevisiae tim23-1 growth, BacTiter-Glo luminescence, 24 h; inhibition, % at 20 µM; 330,000 tested, 1.3% active;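 active = growth inhibition of the mutant yeast at or above 50%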;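 also: temperature-sensitive mutant grown at 25 °C; plate controls were DMSO-treated mutant yeast for no effect and medium wells lacking yeast for full effect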
SKKanGAS inh = S. pyogenes SKKanGAS growth inhibitors in kanamycin, primary screen, streptokinase expression inhibitor project, SKKanGAS strain, BacTiter-Glo luminescence; 6 h; 300,000 tested, 1.3% active; inhibition, % at 7.5 µM; AID 1662, 2009;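 active = mean replicate score, as percent of positive control median, at least 50; inconclusive = mean below 50 but one replicate at or above 50; inactive = mean and every replicate below 50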;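 also: strain carries kanamycin resistance gene driven by streptokinase promoter and grows in 40 µg/ml kanamycin; loss of luminescence reflects streptokinase promoter inhibition or plain growth inhibition; 0% = median of DMSO wells and 100% = positive control at its reference dose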
tim10-1 confirm = growth inhibitors of tim10-1 mutant yeast, confirmation, single concentration, luminescence, S. cerevisiae. shares compounds with tim10-1 inh. S. cerevisiae tim10-1 ts strain growth, BacTiter-Glo, 24 h. inhibition, % at 20 µM. 7,400 tested, 56% active. AID 463213, 2010;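 active = inhibition of yeast growth at or above a set limit in either of two repeat tests at 20 µM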;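 also: tim10-1 mutant grown at permissive 25 °C to find synthetic lethal compounds; 0% = DMSO yeast wells and 100% = medium wells without yeast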
tim10 confirm = growth inhibitors of wild-type TIM10 yeast, confirmation, counter-screen for tim10-1 synthetic lethality project, single concentration, luminescence, S. cerevisiae; shares compounds with TIM10 inh; inhibition, % at 10 µM; S. cerevisiae tim10 strain growth, BacTiter-Glo luminescence, 24 h; 4,600 tested, 63% active;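 active = inhibition of yeast growth at or above a set limit in either of two replicates at 10 µM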;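 also: this counterscreen used the strain with wild-type TIM10; 0% = yeast with DMSO and 100% = medium wells lacking yeast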
tim23-1 confirm = tim23-1 mutant yeast growth inhibitors, confirmation, luminescence, single concentration; shares compounds with tim23-1 inh; S. cerevisiae tim23-1 growth, BacTiter-Glo luminescence, 24 h; inhibition, % at 20 µM; 4,400 tested, 83% active;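 active = inhibition above about 39% in either of two replicate wells at 20 µM, limit read from the data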;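 also: temperature-sensitive tim23-1 mutant grown at 25 °C; 0% = DMSO wells with yeast and 100% = medium wells without yeast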
An asterisk follows results filed as active; ? = inconclusive; . = no result shown. This is a sample that favours compounds with a hit; in the whole collection about 4.9% have one here.

SMILES | NLRP3 yeast inh | tim10-1 inh | TIM10 inh | NALP1 yeast inh | tim23-1 inh | SKKanGAS inh | tim10-1 confirm | tim10 confirm | tim23-1 confirm
O=C(Nc1ccc(Cl)c(Cl)c1)N1N=CCC1c1ccccc1 (configuration not stated) | 7.8 | 56.4* | 32.8 | 2.3 | 52.3* | -4.1 | 45.6* | . | 57.4*
O=C(CSc1nnc2scc(-c3ccccc3)n12)c1ccc2c(c1)OCCO2 | -1.8 | 28.9 | 15.4 | -0.5 | 17.9 | -10.7 | . | . | .
O=C(OCc1nnn(Cc2ccccc2)c1-c1c(COC(=O)c2ccccc2)nnn1Cc1ccccc1)c1ccccc1 | 17.8 | 10.9 | 9.2 | 12.9 | 26.7 | . | . | . | .
CCOC(=O)c1c(-c2ccc(C)cc2)cn2ccccc12 | 9.9 | 9.7 | -7.7 | 0.6 | 38.8 | 3.4 | . | . | .
Cc1c(/C=C/C(=O)c2ccc(Cl)s2)cnn1C | -4.8 | 44.6* | 48.5* | 2.2 | 57.9* | 1.9 | 35.8* | 36.6* | 46.7*
O=C(NCc1ccccn1)c1nc(Cn2cc([N+](=O)[O-])cn2)no1 | 16.1 | -16.9 | 7.5 | 0.7 | -3.9 | 15.3 | . | . | .
COc1cccc(CNC(=O)CCN2C(=O)[C@@H]3Cc4ccccc4CN3C2=O)c1 | 9.4 | 6.0 | 4.7 | 15.9 | -12.7 | -2.5 | . | . | .
Cc1cc(NC(=O)Nc2cccc(Cl)c2)n(-c2ccccn2)n1 | 29.1 | 53.8* | 29.2 | 10.7 | 69.8* | -2.4 | 41.1* | . | 76.2*
O=c1c(Cl)c(Cl)cnn1Cc1nnc(-c2ccccc2Br)o1 | -21.7 | 63.3* | 44.4* | -6.5 | 78.1* | 16.0 | 66.8* | 49.6* | 76.7*
O=C(c1ccc(Cn2cc(Cl)cn2)cc1)N1CCN(c2ccccc2)CC1 | 20.6 | 33.7 | 13.3 | 1.8 | 31.5 | 0.8 | . | . | .
O=C1OC(c2ccc(Br)cc2)=N/C1=C\c1ccco1 | 13.6 | 57.1* | 44.8* | -0.8 | 57.7* | 8.0 | 25.9 | 9.9 | 44.4*
CCOC(=O)C1CCCN(C(=O)c2ccc(CS(=O)(=O)c3ccc(C)cc3)o2)C1 (configuration not stated) | 5.0 | 12.8 | 6.2 | 2.9 | 6.4 | -2.6 | . | . | .
C/C(=N\NC(=O)COc1ccc(C(C)(C)C)cc1)c1ccc(N2CCOCC2)cc1 | 0.2 | 16.0 | 17.3 | 8.4 | 15.8 | 0.1 | . | . | .
COc1ccc(C2C3C=CCC(c4cccc(-c5ccc(C)cc5)c4)C3C(=O)N2Cc2ccccc2)cc1Cl (configuration not stated) | 8.6 | 45.7* | 55.8* | -0.6 | 53.0* | 2.0 | 40.2* | 22.2 | 53.5*
CCOc1ccc(OCCOC(=O)CNC(=O)c2ccc(Cl)cc2Cl)cc1 | 20.5 | 20.3 | -3.7 | . | 15.8 | -5.3 | . | . | .
Cc1[nH]c(=O)c(C#N)c(C)c1CCC(=O)Nc1cc(S(C)(=O)=O)ccc1Cl | 21.8 | 16.6 | -13.0 | 3.9 | 8.2 | 1.7 | . | . | .
O=C(c1cccc(Br)c1)c1conc1C(=O)c1ccco1 | -4.2 | 48.1* | 42.5* | 26.9 | 54.4* | -9.3 | 44.0* | 38.0* | 58.5*
O=C(NCc1nnc2c(C(F)(F)F)cc(Cl)cn12)c1ccc2c(c1)OCO2 | -3.5 | 2.7 | 4.1 | 8.4 | 7.1 | -0.9 | . | . | .
O=C(Nc1nc2c(ccc3ccccc32)s1)c1ccco1 | -2.5 | 51.0* | 66.2* | 0.0 | 57.0* | 19.8 | 52.0* | 61.5* | 75.3*
S=c1[nH]c2ccc(Cc3ccc4[nH]c(=S)[nH]c4c3)cc2[nH]1 | 11.0 | 29.7 | 8.5 | 8.0 | 19.2 | 3.2 | . | . | .
O=C(COc1ccccc1)Nc1nnc(-c2ccccc2)o1 | -1.6 | 15.2 | 19.1 | 3.5 | 22.9 | 3.9 | . | . | .
CCn1c(=O)c(C(=O)NCc2ccccn2)c(O)c2ccccc21 | 13.7 | 44.7* | 37.8 | 6.6 | 59.6* | -3.9 | 16.0 | . | 57.8*
N/C(Cc1ccc([N+](=O)[O-])cc1)=N\OC(=O)c1ccc2ccccc2c1 | 28.3 | 54.3* | 89.9* | 30.4 | 81.1* | -10.6 | 46.8* | 88.6* | 92.2*
CN(Cc1ccccc1)c1nc(CN2CCOCC2)nc2scc(-c3ccccc3)c12 | -6.7 | 47.4* | 54.6* | 17.8 | 64.8* | 40.0 | 41.5* | 39.6* | 60.8*
CC1CCCCC1NC(=O)/C(C#N)=C/c1ccc2c(c1)OCCO2 (configuration not stated) | 24.5 | 49.8* | 55.4* | 25.7 | 62.8* | 1.6 | 53.0* | 5.2 | 62.5*
SMILES | NLRP3 yeast inh | tim10-1 inh | TIM10 inh | NALP1 yeast inh | tim23-1 inh | SKKanGAS inh | tim10-1 confirm | tim10 confirm | tim23-1 confirm
C/C(=N/Nc1nc(-c2ccccc2)cc(-c2ccc(F)cc2)n1)c1cccc(N)c1 | 2.6 | 46.5* | 51.6* | 11.4 | 54.6* | 14.6 | 44.4* | 0.1 | 53.4*
COc1ccc(C(=O)C[n+]2cn(C(F)F)c3ccccc32)c(F)c1 | -16.1 | 52.7* | 63.0* | 9.9 | 57.8* | -8.1 | 49.9* | 31.1* | 43.3*
Cc1ccc(Nc2nc3ccc(Cl)cc3n3cnnc23)cc1F | 18.3 | 62.7* | 12.6 | 0.6 | 50.6* | 1.7 | 19.8 | . | 19.7
CCOC(=O)C1=C(CC)Nc2ccccc2N=C1NC(=O)Nc1ccc(Cl)c(Cl)c1 | 9.6 | 78.6* | 69.8* | -0.7 | 76.1* | 93.2* | 71.1* | -25.4 | 71.8*
C#CCOCCOCCOCCNc1nc(N2CCN(C(=O)CCCCCCCCCCNC(=O)[C@@H](CCC(=O)O)n3cc(CCCCCN)nn3)CC2)nc(N2CCN(C(=O)CCCCCCCCCCNC(=O)[C@H](CCCCN)n3cc(C[C@@H](C)CC)nn3)CC2)n1 | 18.3 | 39.5 | 17.4 | . | 47.0 | . | . | . | .
N#C/C(=C\c1ccccc1C(F)(F)F)C(=O)Nc1ccccc1 | 7.6 | 57.1* | 73.0* | 22.0 | 51.7* | -11.1 | 58.0* | 61.3* | 62.8*
CC1CCCCC12NC(=O)N(CC(=O)Nc1ccc(OC(F)F)cc1)C2=O (configuration not stated) | -9.9 | 8.6 | 0.2 | . | 7.1 | . | . | . | .
